Screening data: PubChem, The Scripps Research Institute Molecular Screening Center
Most compounds without a hit are left out; they make up all but 1.9% or so of the library.
MOR-DOR inv ag – inverse agonists of human mu-delta opioid receptor heterodimerization; P35372+P41143; cell-based MOR-DOR heterodimer luminescence, inverse agonism; inhibition, % at 9.3 µM; 340,000 tested, 0.21% active; in the data active means inhibition above about 22%, passing the limit was not always enough;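 further: 0% = cells with DMSO and 100% = wells without cells with DMSO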
HTR5A inv ag – inverse agonist of human HTR5A in OPRM1-OPRD1 counter-screen; AID 504634; HTR5A cell line, luminescence, inverse agonism; inhibition, % at 9.3 µM; P47898; 340,000 tested, 0.083% active; in the data active means inhibition mostly above about 23%, no sharp cut-off; inactive means mostly below about 18%;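 further: 0% = cells with DMSO and 100% = no-cell wells with DMSO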
Target sequence (P47898 whole entry, looked up): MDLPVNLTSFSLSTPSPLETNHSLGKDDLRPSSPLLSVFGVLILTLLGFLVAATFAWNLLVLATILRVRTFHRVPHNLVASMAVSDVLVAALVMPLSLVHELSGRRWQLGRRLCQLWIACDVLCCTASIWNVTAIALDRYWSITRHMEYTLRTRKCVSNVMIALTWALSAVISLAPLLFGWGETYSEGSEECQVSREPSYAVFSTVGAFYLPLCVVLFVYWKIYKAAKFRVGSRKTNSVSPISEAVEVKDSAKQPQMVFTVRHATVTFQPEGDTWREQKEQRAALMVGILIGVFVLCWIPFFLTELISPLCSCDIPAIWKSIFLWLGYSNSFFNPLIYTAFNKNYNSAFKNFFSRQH
HTR5A ag – counter-screen for OPRM1-OPRD1 agonists: human HTR5A agonism. P47898. HTR5A agonist assay, luminescence, cell-based. activation, % at 9.3 µM. 340,000 tested, 0.61% active; in the data active means activation mostly above about 9.5%, no sharp cut-off; inactive means mostly below about 7.6%;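 further: 0% = cells with vehicle only and 100% = reference agonist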
MOR-DOR ag – OPRM1-OPRD1 heterodimerization agonism; activation, % at 9.3 µM; P35372+P41143; AID 504326; cells, luminescence; 340,000 tested, 0.3% active;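 further: 0% = vehicle-treated cells and 100% = reference agonist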
MsrA inh – inhibits bovine methionine sulfoxide reductase A | purified bovine MsrA, absorbance read-out | inhibition, % at 15.5 µM | 360,000 tested, 0.75% active | AID 651718; in the data active means inhibition above about 4.5%;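 further: 0% = vehicle wells with enzyme and 100% = reference inhibitor wells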
bovine MsrA act – bovine methionine sulfoxide reductase A activation | activation, % at 10.6 µM | 360,000 tested, 0.3% active | purified bovine MsrA, absorbance read-out; in the data active means activation above about 7.5%;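 further: 0% = vehicle and 100% = reference activator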
MOR-DOR ag conf – OPRM1-OPRD1 heterodimer agonism, confirmation; shares compounds with MOR-DOR ag; cells, MOR-DOR heterodimerization, luminescence complementation; activation, % at 9.3 µM; 830 tested, 45% active; AID 504904;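 further: 0% = vehicle-treated cells and 100% = reference agonist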
HTR5A ag counter – counter-screen for OPRM1-OPRD1 agonists: human HTR5A agonism; shares compounds with MOR-DOR ag; HTR5A agonist counterscreen, cell luminescence; activation, % at 9.3 µM; 830 tested, 8% active; AID 504905; in the data active means activation above about 17%;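 further: 0% = vehicle-treated cells and 100% = reference agonist response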
The depositor's hits bear a star; i = inactive; . = no result shown. Unless noted, no stated cut-off is given here; in the data, active means activation above about 18%; inactive means the rest.

SMILES	MOR-DOR inv ag	HTR5A inv ag	HTR5A ag	MOR-DOR ag	MsrA inh	bovine MsrA act	MOR-DOR ag conf	HTR5A ag counter
CCOC(=O)c1sc(NC(=O)c2cc(-c3ccccc3C)nc3ccccc23)c(C#N)c1C	4.4	-4.0	1.6	-0.9	-0.2	-4.0	.	.
CCOC(=O)N1CCN(c2ncnc3c2[nH]c2ccc(OC)cc23)CC1	1.0	-44.6	14.0	-0.2	1.8	-12.2	.	.
Cc1ccc(-c2cc(C(=O)Nc3ccncc3)c3ccccc3n2)cc1	-153.2	-31.3	11.8	28.4*	-1.9	-1.5	17.6	15.4
O=C(CNC(=O)OCc1ccccc1)Oc1ccc2ccc(=O)oc2c1	15.2	-2.8	0.7	-3.4	0.3	-2.9	.	.
COc1ccc(NC(=O)c2cc(-c3ccco3)nc3ccccc23)cc1	-251.2	-3.4	4.1	50.0*	-0.1	-0.5	22.0*	20.0*
COc1ccc(-c2nn(-c3ccccc3C)cc2CNCc2cccnc2)cc1F	-328.3	18.8	-4.0	72.2*	1.4	-1.6	134.1*	5.3
C(=N\Nc1ncnc2sc3c(c12)CCC3)/c1cccs1	-17.4	-11.2	3.5	3.3	3.7	-8.8	.	.
CC(C)(C)c1ccc(C#C[C@@H]2C=C[C@@H](O)[C@@H](COC(=O)NCc3ccccc3)O2)cc1	.	.	.	.	-0.2	.	.	.
COc1ccc(/C=N/Nc2c(Cl)cc(Cl)cc2Cl)cc1CN1CCOCC1	-137.8	-20.4	-0.9	30.7*	0.9	-7.2	5.1	3.5
COc1ccc(C2CC(c3ccc(Br)cc3)=NN2C(=O)CSC2=NCCS2)cc1 (stereo not given)	-491.5	12.3	-0.2	101.9*	1.5	-1.0	6.9	8.7
COc1ccc(C(CNC(=O)Cc2ccc3ccccc3c2)N(C)C)cc1 (stereo not given)	-296.2	-20.4	6.9	36.7*	-0.1	-2.8	0.4	-1.2
Cc1ccc(OCCOc2ccc(Br)cc2/C=N\NC(N)=O)cc1	-97.8	-20.1	8.4	19.8*	0.0	-1.9	1.2	70.9*
COc1ccc(CNCc2cn(-c3cccc(F)c3)nc2-c2ccc(C)o2)cc1	i	1.1	-0.4	120.0*	1.3	-6.8	-0.1	0.1
COc1ccc(C(CNC(=O)C(C)c2ccc3cc(OC)ccc3c2)N(C)C)cc1 (stereo not given)	-187.9	-15.5	5.2	23.3*	0.0	-2.7	55.8*	-3.9
CC(O)(CS(=O)(=O)Cc1ccccc1)C(=O)Nc1ccc(C(F)(F)F)cc1 (stereo not given)	7.2	22.5	1.6	-1.4	0.8	-4.4	.	.
COc1ccc(-c2nn(-c3ccccc3)cc2CNCc2cccnc2)c(F)c1	-96.9	6.7	-2.6	21.1*	-0.3	-0.7	-1.7	-0.9
O=C(Nc1ccncc1)c1cc(-c2cccc(Br)c2)nc2ccccc12	-336.2	-55.7	25.6*	51.6*	-0.8	-6.8	10.7	6.5
CCCCS(=O)(=O)N1CCCc2nc(CC)c(CC)cc21	.	.	.	.	0.5	.	.	.
Cc1cc(Br)cn2c(Cc3ccsc3)c(-c3ccc(F)cc3)nc12	.	.	.	.	1.6	0.6	.	.
Cc1ccc(-c2nc3cccnc3s2)cc1NS(=O)(=O)c1ccc2c(c1)OCCO2	0.3	-46.3	15.2	-0.1	3.5	0.2	.	.
CCOc1ccc(NC(=S)Nc2ccc3nsnc3c2)cc1	-138.1	12.3	4.2	22.2*	1.8	3.1	5.6	3.5
COc1ccc(NC(=S)NC(=O)c2cccnc2)cc1	18.6	11.7	-3.1	-3.7	1.3	-4.1	.	.
COc1ccc(N2CCN(C(=O)c3cn(Cc4ccccc4)nc3-c3cccnc3)CC2)cc1	0.8	14.1	-3.9	-0.1	0.3	-6.2	.	.
CC(C)(C)c1csc(N/N=C/c2ccc(O)cc2)n1	-84.3	3.8	-1.0	18.3*	1.7	-0.8	49.5*	0.8
Cc1cc(C)cc(C(=O)NC(=S)Nc2ccc(Cc3ccncc3)cc2)c1	-2.2	4.7	-2.0	0.5	1.4	-3.5	.	.
SMILES	MOR-DOR inv ag	HTR5A inv ag	HTR5A ag	MOR-DOR ag	MsrA inh	bovine MsrA act	MOR-DOR ag conf	HTR5A ag counter
CC1Cc2ccccc2N1C1=NS(=O)(=O)c2ccccc21 (stereo not given)	6.5	-3.2	1.5	-1.1	1.7	-0.5	.	.
O=C1C(=O)c2ccc(-c3ccccc3)cc2-c2ccccc21	-118.0	-21.9	4.8	25.9*	0.2	-9.0	0.2	2.7
O=S(=O)(CS(=O)(=O)c1ccc(Br)cc1)c1ccc(Br)cc1	.	.	.	.	1.5	.	.	.
Brc1ccc(COc2cccc3cccnc23)cc1	.	.	.	.	0.0	-4.6	.	.
Cc1ccc(N(C(=O)C(F)(F)F)C(C(=O)NC2CCCCC2)c2cccs2)cc1 (stereo not given)	-104.7	-10.2	11.7	18.3*	0.1	0.6	-1.3	-1.5
COCc1cc(N2CCNC[C@H]2C)ccc1N1CCN(Cc2ccccc2)[C@H](C)C1	.	.	.	.	-1.1	.	.	.
CCn1c(C)nc2cc(C(=O)N/N=C/c3ccc(OC)cc3)ccc21	.	.	.	.	4.2	-15.7	.	.
O=C(CSc1ccc(Cl)cc1)Nc1cccc(-c2nc3ccccc3[nH]2)c1	-202.6	-5.6	2.1	33.7*	3.3	-12.9	12.9	7.8
COc1ccc([C@H]2CC(=O)C=C(c3c(C)cc(C)cc3C)C2)cc1	-153.6	-25.2	-0.8	26.6*	1.2	0.0	-0.1	3.5
N#C/C(=C(/O)c1cc2ccccc2o1)c1nc2ccccc2s1	11.4	15.1	3.6	-2.2	-0.1	-2.1	.	.
c1ccc(CNc2c3ccccc3nc3ccccc23)cc1	-122.2	5.0	-1.3	22.1*	0.9	-4.7	0.8	-2.2
CC1CCN(CC(=O)Nc2ccc(S(=O)(=O)N3CCC(C)CC3)cc2)CC1	-16.0	5.6	-1.5	3.4	-0.5	-0.3	.	.
COc1ccc2[nH]c3c(N4CCc5ccccc5C4)ncnc3c2c1	-99.3	-21.5	10.3	19.6*	0.4	-2.4	2.0	6.2
O=C(CCCN1C(=O)S/C(=C\C=C\c2ccccc2)C1=O)Nc1ccc(O)cc1	-0.3	3.5	-0.3	0.1	4.5	-2.8	.	.
O=C1C=C(NCCc2cc(Br)c(O)c(Br)c2)C(=O)c2ncccc21	-156.6	-24.9	6.5	35.8*	-0.9	1.0	9.7	4.5
COC(=O)[C@]12C[C@H](CC(=O)N3CCN(C(=O)C4CC4)CC3)C(=O)N(Cc3ccc4c(c3)OCO4)C1=C[C@H](COCc1ccccc1)O[C@@H]2C	.	.	.	.	0.2	.	.	.
COc1ccc(Nc2nc3c(C)cccc3cc2C#N)cc1	1.0	-3.7	1.3	-0.2	3.8	-11.5	.	.
COc1ccc(-n2cc(CNCc3cccnc3)c(-c3cccc(F)c3)n2)cc1	-279.1	-3.7	1.3	55.0*	-0.1	-0.5	404.1*	1.7
COc1ccc(C=CC(=O)c2ccc3cc(OC)c(OC)cc3c2)cc1OC	.	.	.	.	2.0	-5.3	.	.
O=C1c2ccccc2C(=O)N1CC1c2ccccc2CCN1C(=O)C1CCCCC1 (stereo not given)	-20.5	-3.8	1.4	3.3	0.1	-0.3	.	.
